Measured values as given in PubChem BioAssay AID504467 (National Center for Advancing Translational Sciences (NCATS), 2011).
About 7,700 (2.3%) of roughly 330,000 compounds were called active. Another 26% or so got no clear call; they are omitted. Shown is part of a subset that was picked to be rich in actives. Unmarked numbers belong to inactive results. The call rests on the fitted dose curve; in most records, active means well fitted inhibition curve with a large enough effect; inconclusive means small, poorly fitted or top-dose-only effect, or effect the other way; inactive means flat fitted curve, though single readings scatter.

Assay: qHTS screen for small molecules that inhibit ELG1-dependent DNA repair in human embryonic kidney (HEK293T) cells expressing luciferase-tagged ELG1; further: nearly all actives have a fitted effect of over 55% in size
Details: HEK293T ELG1-luciferase reporter, luminescence, 16 h, DNA damage induced by 5-fluorouridine; series mostly up to 46.1 µM; activity change, negative = inhibition: at the top concentration
Summary of the method: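 5-Fluorouridine DNA damage + compound/DMSO, 2,000 cells/well, 16 h, 37 °C/5% CO2. ONE-Glo, 30 min RT, luminescence. Readout = decrease in reporter signal.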
On the % scale 0 is the no-effect control and ±100 the full control effect; potency means the concentration at half of the fitted maximal effect.

| SMILES | activity change, negative = inhibition [%] | Potency |
| --- | --- | --- |
| COc1ccc2nc(Nc3nc(-c4cc5ccccc5oc4=O)cs3)sc2c1 | – | 3.66 µM (active) |
| COc1ccc(S(=O)(=O)N2CCOCC2)cc1C(=O)NC1CCCCC1 | 11.1 | – |
| Cc1ccc(OCCNC(=O)CN2C(=O)NC3(CCCC3)C2=O)cc1 | 1.29 | – |
| COc1cc(CNCc2ccc3c(c2)OCO3)c([N+](=O)[O-])cc1OC | -3.68 | – |
| OC(COc1ccc(Br)cc1)CN1CCCC1 (centres undefined) | 4.58 | – |
| CC(C)(O)C#Cc1ccc(CN2CCC(CO)(CCc3ccccc3)CC2)cc1 | -8.27 | – |
| Cc1noc(C)c1C(=O)N1CCOCC1 | 9.19 | – |
| Cc1nc2cc(C(F)(F)F)ccc2n1CCNc1nc(-c2cc(Cl)c(N)c(Cl)c2)cs1 | -16 | – |
| O=c1ccc2cc(S(=O)(=O)Nc3ccccc3F)ccc2o1 | 3.06 | – |
| Cc1ccc(NC(=O)c2ccc(S(=O)(=O)NCC3CCCO3)cc2)cc1C (centres undefined) | -12.5 | – |
| CCN(CC(=O)Nc1ccc(OC)cc1)C(=O)c1ccc(Cl)c(S(=O)(=O)N2CCCC2)c1 | -8.47 | – |
| COc1ccc(COC(=O)NC(C(=O)O)c2ccccc2)cc1 (centres undefined) | 0.779 | – |
| CC(C)COc1ccc(C(=O)NNC(=O)CCC(=O)c2cccs2)cc1 | 0 | – |
| C/C(N)=C(/C#N)C(=O)COC(=O)c1cc(-c2ccccc2)nc2ccc(Br)cc12 | 6.28 | – |
| COc1ccc(NC(=O)C2=NNC(=O)CC2)cc1S(=O)(=O)N1CCCCC1 | 0.964 | – |
| c1ccc(-c2cc3c(NCC4COc5ccccc5O4)ncnc3s2)cc1 (centres undefined) | – | 20.6 µM (active) |
| Cc1cccn2c(=O)c(/C=C(\C#N)C(N)=O)c(N3CCCCCC3)nc12 | -28 | – |
| CCCNC(=O)CSc1nc(Cc2ccccc2)nc2ccccc12 | -13.7 | – |
| COc1ccc(C)cc1NC(=O)CN1c2cccc3cccc(c23)S1(=O)=O | -27.2 | – |
| O=C(CN1CCN(S(=O)(=O)/C=C/c2ccccc2)CC1)Nc1ccc(N2CCOCC2)cc1 | 12.1 | – |
| COc1ccc(N2CCN(C3CCCCC3NS(=O)(=O)c3ccccc3)CC2)cc1 (centres undefined) | -5.22 | – |
| COc1ccc(C2(c3ccc(OC)cc3)NC(=O)N(CC(=O)Nc3cc(C)on3)C2=O)cc1 | -12.7 | – |
| Cc1cccn2c(CNCC(C)Oc3cccnc3)c(C(=O)N3CCOCC3)nc12 (centres undefined) | 17.3 | – |
| COC(=O)C(C)Sc1ccc2nnc(-c3cccc(F)c3)n2n1 (centres undefined) | 3.9 | – |
| COc1cccc(-n2c(SCC(=O)NC3CCS(=O)(=O)C3)nc3ccccc3c2=O)c1 (centres undefined) | 6.94 | – |

| SMILES | activity change, negative = inhibition [%] | Potency |
| --- | --- | --- |
| Cc1ccc(OCC(O)CN2CCN(CC(O)COc3ccc(C)cc3Cl)CC2)c(Cl)c1 (centres undefined) | -1.07 | – |
| CCCCn1nc(C(=O)Nc2cccc(C(=O)NC3CC3)c2)c2ccccc2c1=O | – | 13 µM (active) |
| COc1cc(NC(=O)C2=CC(c3ccc(C)cc3)=NS(=O)(=O)N2C)cc(OC)c1OC | – | 13 µM (active) |
| CC(=O)c1ccc(S(=O)(=O)N2CCN(C(=O)/C=C/c3ccc4ccccc4n3)CC2)cc1 | – | 20.6 µM (active) |
| CN(c1ccccc1)S(=O)(=O)c1cccc(C(=O)NNC(=O)c2ccncc2)c1 | -1.9 | – |
| CCC(=O)Nc1ccc(S(=O)(=O)NCC2CCCO2)cc1 (centres undefined) | -9.4 | – |
| COC(=O)c1ccc(CNC(=O)c2ccc(S(=O)(=O)N3CCCCCC3)cc2)cc1 | -24.3 | – |
| O=S(=O)(c1cccs1)N1CCN(Cc2ccccc2)CC1 | -2.29 | – |
| Oc1ccc2ccccc2c1C=Nc1ccccc1 | 4.96 | – |
| CN(C)S(=O)(=O)c1cccc(NC(=O)Cc2ccsc2)c1 | -4.35 | – |
| CCc1nc(Nc2ccc3nccnc3c2)c2oc3ccccc3c2n1 | – | 2.59 µM (active) |
| Cc1cccc2cc(CN(Cc3cccs3)C(c3nnnn3C3CCCC3)C(C)C)c(=O)[nH]c12 (centres undefined) | – | 11.6 µM (active) |
| CN(CC(=O)Nc1ccc(F)cc1)C(=O)c1ccc(-c2ccc(Cl)cc2)o1 | 0.408 | – |
| CCN(C(=O)COC(=O)c1c(NC(C)=O)sc(C)c1C)C1CCS(=O)(=O)C1 (centres undefined) | -2.68 | – |
| COc1ccc2[nH]c3nc(SCC(=O)NC4CC4)nnc3c2c1 | 8.12 | – |
| CC(=O)c1c(C)[nH]c(C(=O)COC(=O)c2cccc(S(=O)(=O)N(C)c3ccccc3)c2)c1C | – | 18.4 µM (active) |
| COc1cccc(NC(=O)CN(C)C(=O)Cc2ccc(Cl)cc2Cl)c1 | -1.46 | – |
| CC(C)CN(C(=O)COC(=O)c1ccc(Cl)c(N)c1)c1c(N)n(Cc2ccccc2)c(=O)[nH]c1=O | -14.9 | – |
| CC(C)(C)c1ccc(C(=O)NCCC(=O)NCc2ccco2)cc1 | – | 5.8 µM (active) |
| CSc1ncccc1C(=O)Nc1ccc(C)cn1 | 12.8 | – |
| CCc1nc(N2CCN(c3nc(C)cc(C)n3)CC2)c2oc3ccccc3c2n1 | 5.17 | – |
| O=C(Nc1ccc(F)cc1)C1CCCN(S(=O)(=O)c2ccc(-n3cnnn3)cc2)C1 (centres undefined) | -0.956 | – |
| CCN1C(=O)[C@@H]2[C@@H](c3ccc(-c4ccccc4)cc3)N3CCCC[C@@]3(C(=O)OC)[C@@H]2C1=O | -15.9 | – |
| CCOC(=O)N1CCN(C(=O)c2ccccc2SCC(=O)NCC2CCCCC2)CC1 | -0.248 | – |
